From PubChem BioAssay (NCI)
This is part of a sample that, as a whole, favours compounds with a hit. Of some 83,000 tested, about 20% had one in any assay.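 96-well plates, one dose, 48 hours. Percent growth reported; active if below 10.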 Activity calls are given as the source filed them.

Tests used:
Assay in all cases: NCI-60 one-dose screen, 48 h (100 = growth as untreated, 0 = no growth, -100 = all killed)
Settings in all cases: 10 µM unless noted
HCT-15 colon = system: HCT-15 colon
HT29 colon = system: HT29 colon
SNB-75 CNS = system: SNB-75 CNS
SNB-19 CNS = system: SNB-19 CNS
PC-3 prostate = system: PC-3 prostate
SK-MEL-5 melanoma = system: SK-MEL-5 melanoma
UACC-62 melanoma = system: UACC-62 melanoma
LOX IMVI melanoma = system: LOX IMVI melanoma
SK-MEL-28 melanoma = system: SK-MEL-28 melanoma
U251 CNS = system: U251 CNS

Measured: growth

O=C1NN(c2ccccc2)C(c2ccc3c(c2)OCO3)N2CCC[C@@H]12 (stereo partly specified)
inactive: HCT-15 colon 102% | HT29 colon 85.8% | SNB-75 CNS 93.6% | SNB-19 CNS 103% | PC-3 prostate 90.7% | SK-MEL-5 melanoma 106% | UACC-62 melanoma 92% | LOX IMVI melanoma 91.9% | SK-MEL-28 melanoma 111%

O=C1c2ccccc2C(=O)c2c1oc1c2c(=O)[nH]c2ccccc21
inactive: HCT-15 colon 44.7% | HT29 colon 103% | SNB-75 CNS 113% | SNB-19 CNS 104% | PC-3 prostate 65.5% | SK-MEL-5 melanoma 79.7% | UACC-62 melanoma 88.7% | LOX IMVI melanoma 56.1% | SK-MEL-28 melanoma 112%

N#Cc1ccc(C2C3=C(CCCC3=O)OC3=C2C(=O)c2ccccc2C3=O)cc1 (stereo unspecified)
active: LOX IMVI melanoma 9.4%
inactive: HCT-15 colon 74.5% | HT29 colon 97.1% | SNB-75 CNS 62.6% | SNB-19 CNS 105% | PC-3 prostate 72.6% | SK-MEL-5 melanoma 61.1% | UACC-62 melanoma 35.1% | SK-MEL-28 melanoma 112%

COC(=O)/C=C1\SC(=Nc2ccc(F)cc2)N(CCc2c[nH]c3ccccc23)C1=O
inactive: HCT-15 colon 98.3% | HT29 colon 66.3% | SNB-75 CNS 108% | SNB-19 CNS 103% | PC-3 prostate 87.9% | UACC-62 melanoma 82.6% | LOX IMVI melanoma 90% | SK-MEL-28 melanoma 112%

C#C[C@@]1(O)[C@@H](CO)O[C@@H](n2cnc3c(-c4ccccc4)ncnc32)[C@@H]1O
inactive: HCT-15 colon 98% | HT29 colon 101% | SNB-75 CNS 85.7% | SNB-19 CNS 112% | PC-3 prostate 95.5% | SK-MEL-5 melanoma 104% | UACC-62 melanoma 108% | LOX IMVI melanoma 94.6% | SK-MEL-28 melanoma 111%

O=C(O)c1ccc(-n2cc(/C=N/Nc3ccc(Cl)cc3Cl)c(-c3ccccc3)n2)cc1
inactive: HCT-15 colon 72% | HT29 colon 94.9% | SNB-75 CNS 88.4% | SNB-19 CNS 101% | PC-3 prostate 80.7% | SK-MEL-5 melanoma 87.1% | UACC-62 melanoma 96.2% | LOX IMVI melanoma 91.9% | SK-MEL-28 melanoma 103%

N#CC(C#N)=C1NC(c2ccccc2)=C(c2ccccc2)C(c2ccccc2Cl)=C1C#N
inactive: HCT-15 colon 102% | HT29 colon 80.4% | SNB-75 CNS 107% | SNB-19 CNS 106% | PC-3 prostate 87.8% | SK-MEL-5 melanoma 105% | UACC-62 melanoma 102% | LOX IMVI melanoma 91.5% | SK-MEL-28 melanoma 114%

Cc1c(O)c(=O)ccn1-c1nc2ccccc2s1
inactive: HCT-15 colon 38.2% | HT29 colon 93.8% | SNB-75 CNS 95.7% | SNB-19 CNS 110% | PC-3 prostate 90.4% | UACC-62 melanoma 98.3% | LOX IMVI melanoma 86.7% | SK-MEL-28 melanoma 107%

O=C(CCc1nnc2sc(OCc3ccccc3)nn12)c1nc2ccc([N+](=O)[O-])cc2[nH]1
inactive: HCT-15 colon 108% | SNB-75 CNS 103% | SNB-19 CNS 108% | U251 CNS 99.8% | PC-3 prostate 94.4% | SK-MEL-5 melanoma 110% | UACC-62 melanoma 96.6% | LOX IMVI melanoma 91.3% | SK-MEL-28 melanoma 115%

COC(=O)/C=C/c1cc(OC(C)=O)c2c(c1)C(C(=O)OC)C(c1ccc(OC(C)=O)c(OC(C)=O)c1)O2 (stereo unspecified)
active: HCT-15 colon 7.82% | U251 CNS 7.2% | SK-MEL-5 melanoma -19%
inactive: SNB-75 CNS 46.3% | SNB-19 CNS 23.1% | PC-3 prostate 12% | UACC-62 melanoma 32.6% | LOX IMVI melanoma 14.1% | SK-MEL-28 melanoma 50.5%

CCN(CC)c1ccc2c(c1)Oc1nc(N)c(C#N)c(N)c1C2Sc1ccc(OC)cc1 (stereo unspecified)
inactive: SNB-19 CNS 20.9% | SK-MEL-28 melanoma 29.3%
active: HCT-15 colon 2.89% | SNB-75 CNS -10% | U251 CNS -36.4% | PC-3 prostate 1.15% | SK-MEL-5 melanoma 1.93% | UACC-62 melanoma -16.9% | LOX IMVI melanoma -63.6%

OCCNc1nc(NCCO)nc(Nc2ccc(C3=NN(c4cc(Cl)cc(Cl)c4)C(c4ccccc4)C3)cc2)n1 (stereo unspecified)
active: LOX IMVI melanoma -36.9%
inactive: HCT-15 colon 27.5% | SNB-75 CNS 52.5% | SNB-19 CNS 58.7% | U251 CNS 27.2% | PC-3 prostate 24.5% | SK-MEL-5 melanoma 51.7% | UACC-62 melanoma 20.9% | SK-MEL-28 melanoma 49.9%

Cc1nc(C)c(C)nc1C
inactive: HCT-15 colon 109% | SNB-75 CNS 101% | SNB-19 CNS 99.2% | U251 CNS 96.7% | PC-3 prostate 98.3% | SK-MEL-5 melanoma 102% | LOX IMVI melanoma 101% | SK-MEL-28 melanoma 113%

COc1cc(C2CC(c3ccc(Nc4nc(NCCO)nc(NCCO)n4)cc3)=NN2c2cc(Cl)cc(Cl)c2)cc(OC)c1OC (stereo unspecified)
active: SNB-75 CNS -14.6% | U251 CNS -36.2% | PC-3 prostate -42.1% | SK-MEL-5 melanoma -45.8% | UACC-62 melanoma 2.21% | LOX IMVI melanoma -60.2% | SK-MEL-28 melanoma -70%
inactive: HCT-15 colon 16.3% | SNB-19 CNS 17.4%

C[C@@H]1C(=O)[C@@H]2C[C@@H](O)[C@@H](O)C[C@]2(C)[C@H]2CC[C@@]3(C)C(=C12)CC[C@@H]3[C@@](C)(O)[C@H](O)CCC(C)(C)O
inactive: HCT-15 colon 107% | SNB-75 CNS 108% | SNB-19 CNS 104% | U251 CNS 96.6% | PC-3 prostate 96.4% | SK-MEL-5 melanoma 98.1% | UACC-62 melanoma 97.8% | LOX IMVI melanoma 101% | SK-MEL-28 melanoma 113%

CCc1c(C(=O)N[C@@H](C(=O)OCc2ccccc2)C(C)O)[nH]c2ccc(Cl)cc12 (stereo partly specified)
inactive: HCT-15 colon 79.3% | SNB-75 CNS 19.9% | SNB-19 CNS 83.6% | U251 CNS 36.3% | PC-3 prostate 82.1% | SK-MEL-5 melanoma 84.1% | UACC-62 melanoma 91.4% | LOX IMVI melanoma 81.1% | SK-MEL-28 melanoma 100%

COc1ccc2nc(-c3ccc(OC)c(OC)c3)cc(-c3nnc(SCC(=O)Nc4ccc(/C(C)=N\O)cc4)n3-c3ccccc3)c2c1
inactive: HCT-15 colon 76.2% | SNB-75 CNS 77.3% | SNB-19 CNS 84.3% | U251 CNS 78.3% | PC-3 prostate 60.7% | SK-MEL-5 melanoma 71.7% | UACC-62 melanoma 71.1% | SK-MEL-28 melanoma 111%
active: LOX IMVI melanoma -28.1%

COc1ccc(-c2nnc(N3CCN(C(=O)CN4CCN(c5ccccc5)CC4)CC3)nc2-c2ccc(OC)cc2)cc1
active: PC-3 prostate 7.93% | SK-MEL-5 melanoma 8.21%
inactive: HCT-15 colon 18.5% | SNB-75 CNS 49.9% | SNB-19 CNS 53.5% | U251 CNS 37% | UACC-62 melanoma 52.1% | LOX IMVI melanoma 41.2% | SK-MEL-28 melanoma 56.5%

CCOCCc1c(O)nc(SC)[nH]c1=O
inactive: HCT-15 colon 98.2% | SNB-75 CNS 78.7% | SNB-19 CNS 95.9% | U251 CNS 103% | PC-3 prostate 91.1% | SK-MEL-5 melanoma 103% | UACC-62 melanoma 98.1% | LOX IMVI melanoma 105% | SK-MEL-28 melanoma 99.2%

Cc1cc2ccccc2c[n+]1CC(=O)c1ccc(-c2ccccc2)cc1
inactive: HCT-15 colon 84% | SNB-75 CNS 61.4% | SNB-19 CNS 58.8% | PC-3 prostate 29.7% | SK-MEL-5 melanoma 21.6% | UACC-62 melanoma 71.2% | LOX IMVI melanoma 54% | SK-MEL-28 melanoma 84%

CCOc1ccc(C2N(c3cc(OC)c(OC)c(OC)c3)C(=O)C2(F)F)cc1 (stereo unspecified)
active: SK-MEL-5 melanoma 6.76%
inactive: HCT-15 colon 22.6% | SNB-75 CNS 55.9% | SNB-19 CNS 54.1% | U251 CNS 36.2% | PC-3 prostate 37.3% | UACC-62 melanoma 51.6% | LOX IMVI melanoma 27.6% | SK-MEL-28 melanoma 66.8%

C=C1C(=O)O[C@H]2[C@H]1CC/C(COC(=O)CCCCCCC(=O)OC/C1=C/CC[C@@]3(C)O[C@H]3[C@H]3OC(=O)C(=C)[C@@H]3CC1)=C\CC[C@@]1(C)O[C@@H]21
inactive: SNB-75 CNS 63.1% | SNB-19 CNS 65.9% | U251 CNS 44.1% | PC-3 prostate 36.1% | SK-MEL-5 melanoma 36.5% | SK-MEL-28 melanoma 48.8%
active: HCT-15 colon 0.887% | LOX IMVI melanoma -10.8%

Cc1ccc2nc3nc4ccc[nH]c4cc3c2c1
inactive: HCT-15 colon 60.4% | SNB-75 CNS 72.3% | SNB-19 CNS 97.3% | U251 CNS 92.5% | SK-MEL-5 melanoma 71.7% | UACC-62 melanoma 94.3% | LOX IMVI melanoma 97.9% | SK-MEL-28 melanoma 116%
